GPR151 ag: activators of human GPR151, primary screen, cell-based, PathHunter beta-arrestin, luminescence. G-protein coupled receptor 151 (Homo sapiens), Q8TDV0. PathHunter beta-arrestin GPR151 cells. activation, % at 11.2 µM. 650,000 compounds, 1% hits. AID 1508602, 2020; in the data active means activation above about 4.9%;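 further: 0% = median of compound wells and 100% = cells with positive control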
TEAD-YAP block: TEAD-YAP interaction inhibition, primary screen, TEAD-YAP interaction inhibitor project, luminescence, HEK-TIYL cells; TEAD-Gal4/YAP UAS-luciferase luminescence; 640,000 compounds, 1.4% hits; inhibition, % at 9.12 µM; in the data active means inhibition above about 32%;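 further: 0% = median of test compound wells and 100% = reference inhibitor wells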
MITF primary: MITF inhibitors, primary screen, biochemical, AlphaScreen, human. Microphthalmia-associated transcription factor (Homo sapiens), O75030. AlphaScreen MITF homodimerization, bead proximity signal. inhibition, % at 2.6 µM. 650,000 compounds, 0.91% hits; in the data active means inhibition above about 50%;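 further: 0% = vehicle wells with protein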
Target sequence (O75030 whole entry, looked up): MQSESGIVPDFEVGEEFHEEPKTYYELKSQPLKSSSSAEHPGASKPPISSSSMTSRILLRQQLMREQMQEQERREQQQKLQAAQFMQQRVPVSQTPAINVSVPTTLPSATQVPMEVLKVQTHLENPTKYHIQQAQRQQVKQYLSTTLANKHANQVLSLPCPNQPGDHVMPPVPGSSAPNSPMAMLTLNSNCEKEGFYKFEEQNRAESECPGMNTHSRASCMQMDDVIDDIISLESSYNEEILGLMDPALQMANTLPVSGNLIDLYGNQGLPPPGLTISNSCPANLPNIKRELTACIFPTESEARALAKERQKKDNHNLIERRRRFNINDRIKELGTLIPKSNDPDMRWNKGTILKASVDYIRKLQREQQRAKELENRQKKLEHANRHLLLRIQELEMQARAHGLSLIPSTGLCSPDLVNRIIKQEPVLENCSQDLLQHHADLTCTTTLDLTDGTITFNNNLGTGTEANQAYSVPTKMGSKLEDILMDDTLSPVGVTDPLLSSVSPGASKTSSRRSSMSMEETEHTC
FBW7 activator: FBW7 E3 ligase activators, primary screen, biochemical, AlphaScreen, human. F-box/WD repeat-containing protein 7 (Homo sapiens), Q969H0. AlphaScreen FBW7–phospho-cyclin E peptide binding, activator screen. normalized activity (activation), % at 26.1 µM. 650,000 compounds, 0.13% hits. AID 1259310, 2017; in the data active means normalized activity above about 1.9%;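 further: purified mutant Fbw7 with reduced substrate affinity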
* = called active by the depositor; . = no result given. Hits are enriched below; roughly 3.4% of the tested compounds scored in any of these assays.

SMILES | GPR151 ag | TEAD-YAP block | MITF primary | FBW7 activator
N#Cc1cc2cc3c(cc2nc1SCC(=O)NCCc1ccccc1)OCCO3 | 1 | 34* | 18 | 0
CN(CC(=O)Nc1ccc(F)cc1)C(=O)CCl | -3 | 42* | 16 | 0
CCOC(=O)c1c(-c2ccc(F)cc2)csc1NC(=O)CN1CCOCC1 | 0 | -2 | -6 | 0
O=S(=O)(NCc1cccnc1)c1cccc(Cl)c1Cl | 4 | -12 | 6 | 0
Cc1ccc2nc(-c3cccc(Br)c3)cn2c1 | -7 | 85* | 30 | 0
CCOc1ccc(NC(=O)CSc2nc3n[nH]c(C)c3c(=N)n2-c2cccc(OC)c2)cc1 | 1 | 33* | -1 | 0
c1ccc(-c2cnc(N3CCC4(CC3)OCCO4)nc2)cc1 | -11 | 70* | 2 | 0
Cc1c(CCNS(=O)(=O)c2ccc(F)cc2)sc2nc(-c3ccc(F)cc3)nn12 | 2 | 37* | 6 | 1
COc1ccc(-n2nc(C(=O)NCC(=O)NCCN(C)CCc3ccccn3)c3ccccc3c2=O)cc1Cl | 1 | 33* | -5 | 0
O=C(NCc1ccc2c(c1)OCO2)c1cccn2c(=O)c3c4c(sc3nc12)CCCC4 | 1 | -5 | -9 | 0
COC(=O)c1cc(S(=O)(=O)N2CCC(C)CC2)c[nH]1 | 0 | 1 | 6 | 0
CC(=O)N1CCC(N(C(=O)CCC(=O)O)C2CC2)CC1 | 0 | -5 | 14 | 4.6*
FC(F)(F)c1ccc(NC2=NCCC2)cc1 | 0 | -8 | 19 | 0
CCCCN(C)c1nnc(NC(=O)NCc2ccccc2)s1 | 3 | 58* | 1 | 0
CC(C)c1ccc(NC(=O)NC2CCN(CC(=O)Nc3cccc4ccccc34)CC2)cc1 | -1 | -4 | 3 | 1
NC(=O)CSc1nnc(-c2ccc3c(c2)OCO3)o1 | -2 | 45* | 1 | 0
Cc1nc2ccccn2c1C(=O)NC(C)C | -1 | 8 | 2 | 0
O=C(Nc1cc(Cl)ccc1Cl)/C(=C/c1cccc([N+](=O)[O-])c1)NC(=O)C1CCCCC1 | 1 | -4 | -3 | 0
COc1ccc(-c2csc(/C(C#N)=C\c3c[nH]c4ccccc34)n2)cc1 | 1 | -2 | 8 | 0
CN(C)CC(C)(O)c1ccc2c(c1)CN(Cc1ccsc1)CCO2 (configuration not stated) | 0 | 1 | -1 | 0
O=C(N/N=C(/c1ccccc1)C(F)(F)F)c1ccncc1 | -1 | 6 | 0 | 0
CCOc1ccc(NC2=CC(=O)CCC2)cc1 | 1 | -1 | -4 | 0
COC(=O)c1c(C)oc2ccc(N(C(=O)c3ccc([N+](=O)[O-])cc3)S(=O)(=O)c3ccc(C)cc3)cc12 | 0 | 58* | 21 | 0
CCn1c(=O)n(CC(=O)NCC2COc3ccccc3O2)c(=O)c2ccccc21 (configuration not stated) | -1 | -2 | 6 | 0
O=C1C(=O)N(Cc2cccnc2)C(c2ccccc2)/C1=C(\O)c1ccc(Cl)cc1 (configuration not stated) | -1 | -5 | 5 | 0
SMILES | GPR151 ag | TEAD-YAP block | MITF primary | FBW7 activator
O=c1c(O[C@@H]2O[C@H](CO)[C@H](O)[C@H](O)[C@H]2O)c(-c2ccc(O)c(O)c2)oc2cc(O)cc(O)c12 | 0 | -7 | -9 | 0
Cc1cc(NC(=O)Cn2cc([N+](=O)[O-])cn2)n(-c2ccccc2)n1 | 3 | -13 | -3 | 0
COc1ccc(CCNCc2ccc(-n3ccnc3)cc2)cc1 | -1 | -1 | 36 | 0
COc1ccc(-c2nccc(Nc3cc(OC)c(OC)c(OC)c3)n2)cc1 | 2 | 60* | 0 | 0
COc1ccccc1N1CCN(c2c(-c3ccccc3)c(=O)c2=O)CC1 | -2 | 67* | -4 | 0
CCOc1cc(S(=O)(=O)NCc2ccncc2)ccc1Cl | 1 | 52* | 8 | 0
Nc1ccc(NS(=O)(=O)c2ccc(Cl)cc2)cc1 | 1 | 0 | 12 | 0
COCCNCCOCCOc1cccc(Cl)c1Cl | -1 | -1 | 26 | 0
Cc1cnc(Nc2ccccn2)nc1NCc1cccc(C(F)(F)F)c1 | 4 | 47* | 3 | 0
CCCCC[C@H](O)/C=C/[C@H]1C(=O)C[C@H](O)[C@@H]1C/C=C\CCCC(=O)O | 1 | . | 13 | .
CSc1ccccc1Nc1ncnc2c1cnn2-c1cccc(C)c1 | 0 | 60* | -11 | 0
CC(=O)c1ccc(N2CCN(C(=O)/C=C/c3ccccc3)CC2)cc1 | 1 | -9 | 4 | 0
O=C(Cn1cnc2sc3c(c2c1=O)CCCC3)NCc1cccnc1 | 0 | -7 | 3 | 0
Oc1ccc(Br)cc1CN1CCN(Cc2c[nH]c3ccccc23)CC1 | -1 | 1 | 58* | 0
COc1ccccc1NC(=O)Cn1cnc2sc(C(=O)N3CCN(c4ccccc4)CC3)c(C)c2c1=O | -1 | 5 | 12 | 0
CCOc1cc(/C=C2\SC(=S)N(CCOC)C2=O)ccc1O | 0 | 5 | 17 | 1
CCC1(O)CC2CN(CCc3c([nH]c4ccccc34)[C@@](C(=O)OC)(c3cc4c(cc3OC)N(C=O)C3[C@]45CCN4CC=C[C@@](CC)([C@@H](OC(C)=O)[C@]3(O)C(=O)OC)[C@H]45)C2)C1 (some centres not stated) | -1 | 69* | 26 | 0
CC(=O)c1cccc(-c2nc(NCCO)c3ncn(-c4ccsc4)c3n2)c1 | -2 | 49* | 19 | 0
COC(=O)c1cc(OC)c(OC)cc1NC(=S)N1CCCC1 | 2 | 7 | 3 | 0
CCc1ccc(/C=C2\SC(=S)N(C(CC(=O)O)C(=O)O)C2=O)cc1 (configuration not stated) | -1 | 6 | -1 | 0
O=C(COc1ccc(Br)cc1)Nc1ccccn1 | 0 | 62* | -7 | 0
C=CCNc1ncnc2scc(-c3ccccc3)c12 | 1 | 38* | 2 | 0
C=CCOC(=O)C1=C(C)Nc2nnnn2C1c1cccc(OC)c1 (configuration not stated) | -1 | 50* | 12 | 0
c1ccc(-n2cnc3c(NCc4nc5ccccc5[nH]4)nc(N4CCN(c5ccccn5)CC4)nc32)cc1 | -2 | 48* | -1 | 0
Cc1cc(C(=O)COC(=O)c2cccnc2Cl)c(C)n1Cc1cccs1 | 0 | 47* | 5 | 0
SMILES | GPR151 ag | TEAD-YAP block | MITF primary | FBW7 activator
NC(=O)c1ccc(NC(=S)Nc2ccc([N+](=O)[O-])cc2)cc1 | -1 | -5 | -8 | 0
CCN1CCN(CC(O)CN2CCn3c4c(c5cc(C6CCCCC6)ccc53)CCCC42)CC1 (configuration not stated) | -1 | -1 | 51* | 0
O=C(Cn1cnc2ccccc21)N1CCC(Cn2cccn2)CC1 | -2 | 12 | -7 | 0
Cc1nc2c(-c3cccs3)c(C)nn2c(NCc2cccnc2)c1C | 0 | -9 | -2 | 0
Cc1cccc(Oc2nc3c(C)cccn3c(=O)c2/C=C(\C#N)C(=O)N2CCOCC2)c1 | 0 | 36* | 16 | 0
Cc1cc(C(=O)COC(=O)c2n[nH]c3ccccc23)c(C)n1Cc1cccs1 | 1 | 74* | -14 | 0
COc1ccc(C2CC(=O)C3=C(C2)NC(C)=C(C(=O)OC(C)C)C3c2cccc(Br)c2)cc1OC (configuration not stated) | 2 | 31 | -3 | 0
